Experimental data as given in a collection of fitness landscapes (doi:10.1016/j.celrep.2020.107928).
In all, about 81,000 sequences were measured (“one-hybrid fitness for binding parS DNA”: median about -0.17, highest 2% from about 0.51 on). This excerpt belongs to a sample that is enriched for the highest values.

B1: Caulobacter ParB omega fusion; a variant is named by its letters at X, in order, B8GW30 (parent)
chain: MESVVVGEPGMSEGRRGLGRGLSALLGEVDAAPAQAPGEQLGGSREAPIEILQRNPDQPRRTFREEDLEDLSNSIREKGVLQPILVRPSPDTAGEYQIVAGERAWRAAQRAGLKTVPIMVRELDDLAVLEIGIIENVQRADLNVLEEALSYKVLMEKFERTQENIAQTIGKSXSHVANXMRLLXLPDEVQSYLVSGELTAXHARAIAAAADPVALAKQIIEGGLSVRETEALARKAPNLSAGKSKGGRPPRVKDTDTQALESDLSSVLGLDVSIDHRGSTGTLTITYATLEQLDDLCNRLTRGI

Variants of: B1
Test: one-hybrid fitness for binding parS DNA (scaled: cognate 1, non-cognate 0); higher = stronger binding
Conditions: with parS DNA site
In short: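 Bacterial one-hybrid selection in E. coli USO rpoZ- hisB- pyrF- with a HIS3 reporter carrying the site 19 bp from the promoter, screening Caulobacter ParB libraries with four specificity codons randomised (NNS). Cells grew 48 hours at 37°C on M9-minus-histidine plus 0.1 mM IPTG and 5 mM 3-AT. Plasmids before and after selection were Illumina-sequenced, three replicate libraries pooled, and variants under 10 reads dropped. Fitness is the log change in variant-to-wild-type read ratio, rescaled to cognate 1, non-cognate 0.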

one-hybrid fitness for binding parS DNA, 0.473:
RNTA

one-hybrid fitness for binding parS DNA, 0.999:
RVAG

one-hybrid fitness for binding parS DNA, 0.367:
RIAM

one-hybrid fitness for binding parS DNA, 0.55:
RITA

one-hybrid fitness for binding parS DNA, 0.885:
RIAT

one-hybrid fitness for binding parS DNA, 0.834:
RIFT

one-hybrid fitness for binding parS DNA, 0.574:
RQTA

one-hybrid fitness for binding parS DNA, 0.586:
RATA

one-hybrid fitness for binding parS DNA, 0.297:
RIFF

one-hybrid fitness for binding parS DNA, 0.541:
RFTA

one-hybrid fitness for binding parS DNA, 0.609:
RCTA

one-hybrid fitness for binding parS DNA, 0.746:
RKTA

one-hybrid fitness for binding parS DNA, 0.656:
RRTA

one-hybrid fitness for binding parS DNA, 0.376:
RGTA

one-hybrid fitness for binding parS DNA, 0.6:
RMTA

one-hybrid fitness for binding parS DNA, 0.464:
RVAY

one-hybrid fitness for binding parS DNA, 0.864:
RQKS

one-hybrid fitness for binding parS DNA, 0.316:
RQVN

one-hybrid fitness for binding parS DNA, 0.599:
RLTA

one-hybrid fitness for binding parS DNA, 0.494:
RQYY

one-hybrid fitness for binding parS DNA, 0.581:
RQKY

one-hybrid fitness for binding parS DNA, 0.937:
RQVS

one-hybrid fitness for binding parS DNA, 0.516:
RHTA

one-hybrid fitness for binding parS DNA, 0.329:
RVAM

one-hybrid fitness for binding parS DNA, 0.375:
RQVY

one-hybrid fitness for binding parS DNA, 0.582:
RYTA

one-hybrid fitness for binding parS DNA, 0.459:
RWTA

one-hybrid fitness for binding parS DNA, ≤ 0.2:
VHWV
CRAC
QHLA
DKPG
IKTN
AQFC
TGAE
RVFP
RVFK
GARV
QRMF
NYTA
NQTA
DTTA
EYTA
NTTA
DRTA
KQTA
NRTA
FTDF
KGIS
VCHR
EKES
KHQG
LHTY
DYTC
APHT
YEEE
RETA
RDTA
NLQR
HMPW
LVSL
QMTR
KAGR
GRLC
QTFT
ATQR
IINN
QNFC
DFTA
DITA
NVTA
RPTA
EITA
AVTA
EFTA
GLTC
TSQQ
VYNA
AYGG
SRQV
FRFR
ACAI
TPWT
GHMG
PGAS
DATA
NLTA
DLTA
HHAP
NDPH
RCLD
KLRG
RIAQ
RIFR
QSSH
PVNK
RQKP
RQKD
RQVD

one-hybrid fitness for binding parS DNA, 0.993:
RVFG

one-hybrid fitness for binding parS DNA, 0.578:
RSTA
RVTA

one-hybrid fitness for binding parS DNA, 0.612:
RTTA
